From PubChem BioAssay
IDE cell inh = human IDE inhibitors in live cells, primary screen, fluorescence polarization, HEK cells, FAbetaB substrate. Insulin-degrading enzyme (Homo sapiens), P14735. FAbetaB cleavage. inhibition, % at 5.59 µM. 0.41% of 320,000 active. AID 434962, 2010;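 active = percent inhibition above the average of all tested compounds plus 3 SD, set per screening campaign, cut at about 16% in these data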;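 note: IDE supplied by intact live HEK cells; FP after avidin binding of uncleaved biotin substrate so inhibition keeps polarization high; 0% = DMSO wells and 100% = 60 µM reference IDE inhibitor Ii1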
Target sequence (P14735 whole entry, looked up): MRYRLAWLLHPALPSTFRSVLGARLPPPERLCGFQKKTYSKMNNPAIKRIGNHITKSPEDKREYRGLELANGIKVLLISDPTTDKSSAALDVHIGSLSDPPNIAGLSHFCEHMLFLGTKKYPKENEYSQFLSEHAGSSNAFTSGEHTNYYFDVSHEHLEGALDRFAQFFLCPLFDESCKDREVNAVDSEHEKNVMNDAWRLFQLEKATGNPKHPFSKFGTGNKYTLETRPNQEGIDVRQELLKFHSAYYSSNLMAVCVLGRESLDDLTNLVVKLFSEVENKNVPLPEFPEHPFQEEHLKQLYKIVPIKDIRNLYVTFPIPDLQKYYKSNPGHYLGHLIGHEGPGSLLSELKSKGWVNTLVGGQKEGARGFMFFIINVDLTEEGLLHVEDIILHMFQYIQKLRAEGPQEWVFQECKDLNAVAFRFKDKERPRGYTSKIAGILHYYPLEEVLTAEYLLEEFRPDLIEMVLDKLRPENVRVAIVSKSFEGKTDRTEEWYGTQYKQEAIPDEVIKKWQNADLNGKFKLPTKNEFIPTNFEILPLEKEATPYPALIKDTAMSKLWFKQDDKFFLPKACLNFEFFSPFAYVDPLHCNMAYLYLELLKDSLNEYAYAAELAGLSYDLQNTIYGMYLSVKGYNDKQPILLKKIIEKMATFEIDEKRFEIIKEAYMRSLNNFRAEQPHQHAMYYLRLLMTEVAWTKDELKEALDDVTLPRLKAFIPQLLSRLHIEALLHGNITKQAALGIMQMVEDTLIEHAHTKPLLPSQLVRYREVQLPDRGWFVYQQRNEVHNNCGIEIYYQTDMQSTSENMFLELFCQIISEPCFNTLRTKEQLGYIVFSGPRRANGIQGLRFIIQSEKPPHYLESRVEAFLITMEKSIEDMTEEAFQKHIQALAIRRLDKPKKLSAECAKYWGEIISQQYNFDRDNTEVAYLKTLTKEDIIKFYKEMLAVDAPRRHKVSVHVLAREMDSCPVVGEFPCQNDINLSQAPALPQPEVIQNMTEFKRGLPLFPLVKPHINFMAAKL
HDAC3 inhib = HDAC3 deacetylase inhibitors, primary screen, biochemical, fluorescence, cell-free homogeneous. 0.15% of 320,000 active. inhibition, % at 8.3 µM. recombinant HDAC3, fluorogenic peptide/trypsin coupled; in the data active = inhibition above about 26%, passing the limit was not always enough
LANA-H2B inh = blockers of LANA interaction with H2A/H2B – biochemical, FP readout, HTS, primary screen | Protein LANA1 (Human herpesvirus 8 type P (isolate GK18)), Q9QR71 | cell-free LANA-H2A/H2B peptide, fluorescence polarization | inhibition, % (test concentration not listed) | 0.6% of 320,000 active; in the data active = inhibition mostly above about 10%, no sharp cut-off; inactive = mostly below about 6.7%
IDE act = human IDE activators in live cells, primary screen, fluorescence polarization, HEK cells, FAbeta-B substrate; Insulin-degrading enzyme (Homo sapiens), P14735; FAbeta-B cleavage; 0% vehicle, 100% cell-free pure enzyme wells; activation, % at 5.96 µM; 0.073% of 340,000 active; AID 493087, 2011;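 active = activation above the mean of all tested compounds plus 3 SD, set per screening campaign, cut at about 17% in these data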
SUMO Mot1 rescue = yeast Mot1-301 growth rescue at high temperature, primary screen, SUMOylation pathway inhibitor project, S. cerevisiae, ATP luminescence, 38.5C; 1% of 320,000 active; S. cerevisiae Mot1-301 growth rescue; percent above DMSO median, 100 means doubled; growth rescue, % at 18.8 µM; AID 2716, 2010;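 active = every valid replicate shows activation above 250% relative to neutral control wells; inactive = the rest, any valid replicate at or below 250%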;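 note: OY570 slx delta 5 strain wells were the positive control but not used for scaling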
IDE inh confirm = human IDE inhibitors in live cells, confirmation, fluorescence polarization, HEK cells, FAbetaB substrate; shares compounds with IDE cell inh; FAbetaB cleavage; inhibition, % at 5.59 µM; 51% of 1,200 active;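 active = mean inhibition across triplicate wells above the cutoff set by the earlier primary insulin-degrading enzyme screen, cut at about 16% in these data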;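 note: 0% = DMSO wells and 100% = 60 µM reference IDE inhibitor Ii1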
HEK293 tox = cytotoxicity in HEK cells, cytotoxicity control for IDE inhibitor project, cell-based, luminescence. AID 449730, 2010. shares compounds with IDE cell inh. HEK293 cytotoxicity, ATP luminescence. inhibition, % at 5.59 µM. 28% of 1,200 active; in the data active = inhibition above about 22%;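 note: 0% = vehicle wells and 100% = reference cytotoxic drug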
Starred values were filed as active, the others as inactive; · = no result shown. Compounds with a hit are over-represented: about 2.1% of the library has one in this group of screens.

SMILES | IDE cell inh | HDAC3 inhib | LANA-H2B inh | IDE act | SUMO Mot1 rescue | IDE inh confirm | HEK293 tox
CC(=O)OC1C(=O)OCC23CCC4(C)OC4C2OC2CC(OC(=O)C=CC=CC(=O)OCCC1C)C3(C)C21CO1 (stereo not given) | · | · | · | -7 | · | · | ·
COc1ccc(OCC(=O)N2CCN(Cc3ccc4c(c3)OCO4)CC2)cc1 | -7 | 1 | -1 | 2 | 6 | · | ·
C=CCn1c(O)c(/C=C/C=Nc2ccccc2)c(=O)[nH]c1=O | 18* | 9 | 12 | -1 | 1 | 11 | 6
O=c1[nH]c(=O)n(C2CCCCC2)c(O)c1/C=C/C=Nc1ccccc1 | 21* | -4 | -10 | -40 | -2 | 42* | 8
CCN(CC)c1ccc(N=Cc2c(O)n(-c3ccccc3)c(=O)[nH]c2=O)cc1 | -1 | 14 | 1 | -8 | -25 | · | ·
CCOP(=O)(Cc1ccc(C(=O)CC)o1)OCC | 1 | · | 2 | 1 | -7 | · | ·
CCN(CC)c1ccc(/C=C2\C(=O)NC(=S)N(C)C2=O)o1 | 26* | 12 | -14 | -25 | -7 | 29* | 14
CSc1ncc(CN2CCCC(C(=O)c3ccccc3SC)C2)cn1 (stereo not given) | 3 | 18 | -1 | 1 | 9 | · | ·
Cc1ccc(-n2c(O)c(/C=C/C=Nc3ccccc3)c(=O)[nH]c2=O)cc1 | 21* | 16 | -5 | -29 | -24 | 30* | 3
CCC1CN1P1(=O)OCC(C)([N+](=O)[O-])CO1 (stereo not given) | · | · | · | 5 | · | · | ·
COc1ccc(C(=O)N2CCC3(CC2)OCCO3)cc1 | 0 | -4 | 0 | 4 | 137 | · | ·
COc1ccccc1-n1c(/C=C/c2ccccn2)nc2ccccc2c1=O | 6 | 10 | -2 | -4 | -6 | · | ·
COc1ccc(-n2c(/C=C/c3ccc(O)c(OC)c3)nc3ccccc3c2=O)cc1 | 34* | 0 | 1 | -43 | 10 | 102* | 26*
O=c1[nH]c(=O)n(-c2ccccc2)c(O)c1/C=C/C=Nc1ccccc1 | 34* | 7 | -12 | -26 | 3 | 35* | 3
COc1ccc(-n2c(O)c(/C=C/C=Nc3ccccc3)c(=O)[nH]c2=O)cc1 | 159* | 2 | -32 | -192 | -11 | 51* | 1
CCN(CC)c1ccc(/C=C2\C(=O)NC(=S)N(c3ccc(OC)cc3OC)C2=O)o1 | 33* | 12 | -3 | -33 | 15 | 36* | 4
CC1=NCCc2c1[nH]c1cc(O)ccc21 | -28 | -67 | 142* | 66* | 368 | · | ·
C[C@]12CC[C@H](O)CC1=CC(=O)C1C2CC[C@]2(C)C(=O)[C@H](O)CC12 (stereo not given in full) | 6 | 1 | 0 | 6 | 2 | · | ·
CCOC(=O)C1=C(NC(=S)NC(=O)c2ccccc2)c2ccccc2CC12CCCC2 | · | · | · | 3 | · | · | ·
O=C1NC(=O)N(c2cccc(Cl)c2)C(=O)/C1=C\c1ccc(Sc2nc3ccccc3[nH]2)o1 | 26* | · | 1 | -33 | -14 | 15 | 10
C[CH2][Hg][S]c1ccccc1C(=O)O | 53* | 56* | 1 | -50 | 355* | 21* | 122*
